Results on 25 molecules are retold here after PubChem BioAssay (EPA / NIEHS).

Molecules are shown by their SMILES. Inconclusive results are not listed. Some structures have more than one record in an assay (separate samples or runs), and their calls can disagree. Active and inactive are the calls of the source. The calls were made as follows: active = hit-call score of the fitted dose curve at least 0.9, where 1 is the maximum; inconclusive = response in the unintended direction; inactive = score below 0.9.

The test system of the first assay is DIO3 (gene 1735). The assay is described as follows: CCTE_GLTED_hDIO3: CCTE's human Deiodinase 3 (DIO3) Inhibition Assay, Great Lakes Toxicology and Ecology Division (GLTED) Lab (AID 2284055).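 Also: potency is for inhibition seen as loss of released iodide signal.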 A digest of the protocol: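 Steps: incubate adenovirus-produced hDIO3 with chemical for 3 hours; detect freed iodide via cerium-arsenic Sandell-Kolthoff colorimetry; compare with DMSO baseline.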
By AC50 is commonly meant the midpoint of the concentration-response curve, whichever way the signal moves. As to `C=CC(=O)OCC(F)(F)C(F)(F)C(F)(F)COC(=O)C=C`, the AC50 is 45.1 µM (active).

With `CCCCCCCCCCCCCC[P+](CCCC)(CCCC)CCCC`, the AC50 is 3.56 µM (active). Turning to `C=C(C)C(=O)OCC(F)(F)C(F)(F)C(F)(F)C(F)F`, the AC50 is 14.2 µM (active). On the same count and under the same terms, the same measure for `CCN=C1C=CC(=C(c2ccc(N(CC)CC)cc2)c2ccc(N(CC)CC)cc2)c2ccccc21`: 8.42 µM (active); for `CCCCCCCCn1sc(Cl)c(Cl)c1=O`: 7.82 µM (active); for `C=CC(=O)OCCC(F)(F)C(F)(F)C(F)(F)C(F)(F)F`: 51.8 µM (active). On the same count and under the same terms, the same measure for `CCN=c1cc2oc3cc(NCC)c(C)cc3c(-c3ccccc3C(=O)OCC)c-2cc1C`: 157 µM (active). The same measure, in the same setting: the same measure for `CCCCCCCC/C=C\CCCCCCCC(=O)OCC(O)CO` (stereo not drawn): 21.3 µM (active). For `CCCCCCCC/C=C\CCCCCCCC(=O)N(C)CC(=O)O`, the AC50 was 22 µM (active).

`CCCCCCCCCCCCC[N+](C)(C)Cc1ccccc1`: the AC50 was 17 µM (active).

Test system in the next assay: not listed separately
In words: CCTE_Shafer_MEA_dev_LDH: CCTE's Lactate Dehydrogenase Assay for Cytotoxicity in the Neural Network Formation Assay, Shafer Lab (AID 2284068).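 Also: exposure for twelve days from plating with re-dosing on DIV 5 and 9.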 A digest of the protocol: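 Primary rat cortical neurons were cultured on PEI-coated MEA plates and exposed from plating through day 12, with compound renewed at medium changes on DIV 5 and 9. LDH activity was read spectrophotometrically; loss of signal versus DMSO indicates reduced viability.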
For the molecule `NC(=O)C(F)(F)C(F)(F)C(F)(F)F`, the call was inactive. The same measure, in the same setting: the same measure for `O=S(=O)(O)CCC(F)(F)C(F)(F)C(F)(F)C(F)(F)F`: “inactive”; for `CNS(=O)(=O)C(F)(F)C(F)(F)C(F)(F)C(F)(F)C(F)(F)C(F)(F)C(F)(F)C(F)(F)F`: “inactive”. In the case of `C=CC(=O)OCC(F)(F)C(F)(F)C(F)(F)COC(=O)C=C`, the AC50 was 5.84 µM (active). For the molecule `OC(O)C(F)(F)C(F)(F)F`, the call was inactive. On to `OCC(F)(F)C(F)(F)C(F)(F)C(F)(F)C(F)(F)C(F)(F)C(F)(F)C(F)(F)CO`, for which the AC50 is 23.3 µM (active). Regarding `NC(=O)C(F)(F)C(F)(F)C(F)(F)C(F)(F)C(N)=O`, the molecule was classed as inactive.

Turning to `CCN(CCO)S(=O)(=O)C(F)(F)C(F)(F)C(F)(F)C(F)(F)C(F)(F)C(F)(F)C(F)(F)C(F)(F)F`, the AC50 is 10.1 µM (active) and the outcome was inactive. Turning to `C=CC(=O)OCCC(F)(F)C(F)(F)C(F)(F)C(F)(F)F`, the AC50 is 15 µM (active). Regarding `O=C(O)C(F)(F)C(F)(F)C(F)(F)OC(F)(F)F`, the molecule was called inactive. Same read-out and setting: the same measure for `OCC(F)(F)C(F)(F)C(F)(F)CO`: “inactive”. Still for that read-out and setting: the result for `FC(F)(F)C(F)(F)C(F)(F)C(F)(F)C(F)(F)C(F)(F)C(F)(F)CCI` reads “inactive”.

`NC(=O)C(F)(F)C(F)(F)C(F)(F)C(F)F`: the result was inactive. On the same count and under the same terms, the result for `CO[Si](C)(CCC(F)(F)C(F)(F)C(F)(F)C(F)(F)C(F)(F)C(F)(F)F)OC` reads “inactive”. Same read-out and setting: the result for `NC(O)(C(F)(F)F)C(F)(F)F` reads “inactive”; that for `OCCCCC(F)(F)C(F)(F)C(F)(F)C(F)(F)F`, “inactive”; that for `OCC(F)(F)C(F)(F)C(F)(F)C(F)(F)C(F)(F)C(F)(F)CO`, “inactive”.

Test system in a further assay: not listed separately
The assay is described as follows: CCTE_Shafer_MEA_dev_AB: CCTE's Alamar Blue Assay for Cytotoxicity in the Neural Network Formation Assay, Shafer Lab (AID 2284083).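 Also: resazurin reduction fluorescence as viability of cultured neurons; twelve days of exposure from plating with re-dosing on DIV 5 and 9.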 A digest of the protocol:
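Resazurin fluorescence, relative to DMSO, gauges viability after twelve days of exposure that began at plating of rat cortical neurons (1.5 x 10^5 cells/well, 48-well MEA); treatment renewed with full medium exchange on DIV 5 and 9.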
(Resazurin is reduced to fluorescent resorufin, in cell work by metabolically active cells.)
For `C=CC(=O)OCC(F)(F)C(F)(F)C(F)(F)COC(=O)C=C`, the AC50 is 7.96 µM (active). Still for that read-out and setting: the same measure for `OCC(F)(F)C(F)(F)C(F)(F)C(F)(F)C(F)(F)C(F)(F)C(F)(F)C(F)(F)CO`: 24.4 µM (active). As for `CCN(CCO)S(=O)(=O)C(F)(F)C(F)(F)C(F)(F)C(F)(F)C(F)(F)C(F)(F)C(F)(F)C(F)(F)F`, the result was inactive.

For `C=CC(=O)OCCC(F)(F)C(F)(F)C(F)(F)C(F)(F)F`, the AC50 was 21.8 µM (active). For the molecule `OCCCCC(F)(F)C(F)(F)C(F)(F)C(F)(F)F`, the outcome was inactive.
